# This is one part of a sample in which the strongest signals are shown more often than they occur.
# What was measured:
# Assay in all cases: glycan array binding signal (z-score within array); higher = stronger binding
# Conditions in all cases: glycan notation: IUPAC condensed, linker removed
# [1] = target: Fuc(a1-2)Gal(b1-3)GalNAc(b1-4)[Neu5Ac(a2-3)]Gal(b1-4)Glc
# Outline: (§1)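 Columns mapping to the same glycan were averaged after glycan names were converted to IUPAC-condensed notation. The data come from 3228 arrays in the Consortium for Functional Glycomics database, limited to those with an available protein sequence. Binding is reported as a within-array Z-score averaged across arrays of one protein sequence and across linkers.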
# [2] = target: Fuc(a1-2)Gal(b1-3)[Fuc(a1-4)]GlcNAc(b1-2)Man(a1-3)[Fuc(a1-2)Gal(b1-3)[Fuc(a1-4)]GlcNAc(b1-2)Man(a1-6)]Man(b1-4)GlcNAc(b1-4)GlcNAc
# Outline: as §1
# [3] = target: Fuc(a1-2)Gal(b1-4)[Fuc(a1-3)]GlcNAc(b1-2)[Fuc(a1-2)Gal(b1-4)[Fuc(a1-3)]GlcNAc(b1-4)]Man(a1-3)[Fuc(a1-2)Gal(b1-4)[Fuc(a1-3)]GlcNAc(b1-2)Man(a1-6)]Man(b1-4)GlcNAc(b1-4)GlcNAc
# Outline: as §1
# [4] = target: Fuc(a1-2)Gal(b1-4)[Fuc(a1-3)]GlcNAc(b1-3)GalNAc
# Outline: as §1
# [5] = target: Fuc(a1-2)[Gal(a1-3)]Gal(b1-3)GlcNAc(b1-3)GalNAc
# Outline: as §1
# [6] = target: Fuc(a1-2)[Gal(a1-3)]Gal(b1-4)[Fuc(a1-3)]GlcNAc(b1-3)GalNAc
# Outline: as §1
# [7] = target: Fuc(a1-2)[GalNAc(a1-3)]Gal(b1-3)GalNAc(a1-3)[Fuc(a1-2)]Gal(b1-4)GlcNAc
# Outline: as §1
# [8] = target: Fuc(a1-2)[GalNAc(a1-3)]Gal(b1-3)GlcNAc(b1-3)GalNAc
# Outline: as §1
# [9] = target: Fuc(a1-2)[GalNAc(a1-3)]Gal(b1-4)GlcNAc(b1-3)GalNAc
# Outline: as §1
# [10] = target: Fuc(a1-2)[GalNAc(a1-3)]Gal(b1-4)[Fuc(a1-3)]GlcNAc(b1-3)GalNAc
# Outline: as §1
# [11] = target: Fuc(a1-3)[Gal(b1-4)]GlcNAc(b1-2)Man(a1-6)[Gal(b1-4)GlcNAc(b1-2)Man(a1-3)]Man(b1-4)GlcNAc(b1-4)GlcNAc
# Outline: as §1
# [12] = target: Fuc(a1-3)[Gal3S(b1-4)]GlcNAc6S
# Outline: as §1
# [13] = target: Fuc(a1-3)[GalNAc(b1-4)]GlcNAc
# Outline: as §1
# [14] = target: Gal(a1-3)Gal(b1-3)GlcNAc(b1-2)Man(a1-3)[Gal(a1-3)Gal(b1-3)GlcNAc(b1-2)Man(a1-6)]Man(b1-4)GlcNAc(b1-4)GlcNAc
# Outline: as §1
# Gal(b1-2)Gal = target: Gal(b1-2)Gal
# Outline: as §1
# [15] = target: Gal(b1-3)GlcNAc(b1-3)Gal(b1-3)GlcNAc
# Outline: as §1
# [16] = target: Gal(b1-3)GlcNAc(b1-6)Gal(b1-4)GlcNAc
# Outline: as §1
# [17] = target: Gal(b1-4)GlcNAc(b1-3)[GlcNAc(b1-6)]Gal(b1-4)GlcNAc
# Outline: as §1
# Gal(b1-6)Gal = target: Gal(b1-6)Gal
# Outline: as §1
# Gal3S(b1-4)Glc6S = target: Gal3S(b1-4)Glc6S
# Outline: as §1
# Gal3S(b1-4)GlcNAc6S = target: Gal3S(b1-4)GlcNAc6S
# Outline: as §1
# [18] = target: GalNAc(a1-3)GalNAc(a1-3)Gal(a1-4)Gal(b1-4)GlcNAc
# Outline: as §1
# GalNAc(b1-3)Gal = target: GalNAc(b1-3)Gal
# Outline: as §1
# [19] = target: GalNAc(b1-3)Gal(a1-4)Gal(b1-4)GlcNAc(b1-3)Gal(b1-4)Glc
# Outline: as §1
# [20] = target: GalNAc(b1-3)Gal(a1-6)Gal(b1-4)Glc
# Outline: as §1
# GlcA(b1-3)GlcNAc = target: GlcA(b1-3)GlcNAc
# Outline: as §1
# [21] = target: GlcNAc(a1-3)Gal(b1-4)GlcNAc
# Outline: as §1
# [22] = target: GlcNAc(b1-3)Gal(b1-4)GlcNAc(b1-3)Gal(b1-4)GlcNAc
# Outline: as §1
# [23] = target: GlcNAc(b1-4)[GlcNAc(b1-6)]GalNAc
# Outline: as §1
# Man(a1-2)Man(a1-3)Man = target: Man(a1-2)Man(a1-3)Man
# Outline: as §1
# Neu5Ac(a2-3)Gal = target: Neu5Ac(a2-3)Gal
# Outline: as §1
# [24] = target: Neu5Ac(a2-3)Gal(b1-3)GalNAc(b1-4)[Neu5Ac(a2-3)]Gal(b1-4)Glc
# Outline: as §1
# [25] = target: Neu5Ac(a2-3)Gal(b1-3)GlcNAc
# Outline: as §1
# [26] = target: Neu5Ac(a2-3)Gal(b1-3)GlcNAc(b1-3)Gal(b1-3)GlcNAc
# Outline: as §1
# Neu5Ac(a2-3)Gal(b1-4)Glc = target: Neu5Ac(a2-3)Gal(b1-4)Glc
# Outline: as §1
# [27] = target: Neu5Ac(a2-3)Gal(b1-4)GlcNAc(b1-3)Gal(b1-4)GlcNAc
# Outline: as §1
# [28] = target: Neu5Ac(a2-3)Gal(b1-4)GlcNAc(b1-3)Gal(b1-4)GlcNAc(b1-3)Gal(b1-4)GlcNAc
# Outline: as §1
# [29] = target: Neu5Ac(a2-3)Gal(b1-4)GlcNAc(b1-3)Gal(b1-4)[Fuc(a1-3)]GlcNAc
# Outline: as §1
# [30] = target: Neu5Ac(a2-3)Gal(b1-4)[Fuc(a1-3)]GlcNAc6S
# Outline: as §1
# [31] = target: Neu5Ac(a2-6)Gal(b1-4)GlcNAc(b1-2)Man(a1-3)[Man(a1-6)]Man(b1-4)GlcNAc(b1-4)GlcNAc
# Outline: as §1
# [32] = target: Neu5Gc(a2-3)Gal(b1-4)[Fuc(a1-3)]GlcNAc
# Outline: as §1
binder,measurement,setting,value
"PILRa (Homo sapiens), Q9UKJ1 (protein) MGRPLLLPLLPLLLPPAFLQPSGSTGSGPSYLYGVTQPKHLSASMGGSVEIPFSFYYPWELATAPDVRISWRRGHFHRQSFYSTRPPSIHKDYVNRLFLNWTEGQKSGFLRISNLQKQDQSVYFCRVELDTRSSGRQQWQSIEGTKLSITQAVTTTTQRPSSMTTTWRLSSTTTTTGLRVTQGKRRSDSWHISLETAVGVAVAVTVLGIMILGLICLLRWRRRKGQQRTKATTPAREPFQNTEEPYENIRNEGQNTDPKLNPKDDGIVYASLALSSSTSPRAPPSHRPLKSPQNETLYSVLKA",glycan array binding signal (z-score),[1],-0.102
same,glycan array binding signal (z-score),[2],4.38
same,glycan array binding signal (z-score),[3],4.02
same,glycan array binding signal (z-score),[4],5.45
same,glycan array binding signal (z-score),[5],0.023
same,glycan array binding signal (z-score),[6],3.41
same,glycan array binding signal (z-score),[7],-0.142
same,glycan array binding signal (z-score),[8],4.4
same,glycan array binding signal (z-score),[9],-0.194
same,glycan array binding signal (z-score),[10],9.37
same,glycan array binding signal (z-score),[11],-0.546
same,glycan array binding signal (z-score),[12],-0.051
same,glycan array binding signal (z-score),[13],-0.102
same,glycan array binding signal (z-score),[14],4.98
same,glycan array binding signal (z-score),Gal(b1-2)Gal,0.001
same,glycan array binding signal (z-score),[15],0.263
same,glycan array binding signal (z-score),[16],-0.136
same,glycan array binding signal (z-score),[17],-0.338
same,glycan array binding signal (z-score),Gal(b1-6)Gal,-0.177
same,glycan array binding signal (z-score),Gal3S(b1-4)Glc6S,0.618
same,glycan array binding signal (z-score),Gal3S(b1-4)GlcNAc6S,-0.01
same,glycan array binding signal (z-score),[18],-0.27
same,glycan array binding signal (z-score),GalNAc(b1-3)Gal,0.508
same,glycan array binding signal (z-score),[19],-0.169
same,glycan array binding signal (z-score),[20],-0.215
same,glycan array binding signal (z-score),GlcA(b1-3)GlcNAc,6.02
same,glycan array binding signal (z-score),[21],0.089
same,glycan array binding signal (z-score),[22],-0.259
same,glycan array binding signal (z-score),[23],-0.213
same,glycan array binding signal (z-score),Man(a1-2)Man(a1-3)Man,-0.144
same,glycan array binding signal (z-score),Neu5Ac(a2-3)Gal,-0.314
same,glycan array binding signal (z-score),[24],-0.281
same,glycan array binding signal (z-score),[25],0.854
same,glycan array binding signal (z-score),[26],-0.15
same,glycan array binding signal (z-score),Neu5Ac(a2-3)Gal(b1-4)Glc,-0.248
same,glycan array binding signal (z-score),[27],1.17
same,glycan array binding signal (z-score),[28],-0.327
same,glycan array binding signal (z-score),[29],-0.125
same,glycan array binding signal (z-score),[30],-0.092
same,glycan array binding signal (z-score),[31],-0.177
same,glycan array binding signal (z-score),[32],-0.343

# From the supplement of paper PMC8728848
